Test results: PubChem BioAssay AID651800 (The Scripps Research Institute Molecular Screening Center, 2012)
The campaign covered roughly 360,000 compounds. About 1,300 (0.36%) were called active. Shown is part of a subset that was picked to be rich in actives. Unmarked numbers belong to inactive results. Rule as the data show it: active = inhibition above about 19%; inactive = the rest.

System: T-cell receptor (TCR)
Experiment: inhibitors of human TCR-CD3 interaction, primary screen, biochemical, fluorescence, TAMRA-labeled TCR probe (AID 651800);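 also: recombinant mutant TCR 2C K166C tagged with TAMRA read by polarization; 0% = receptor in buffer alone and 100% = receptor with positive control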
Conditions: at 9.4 µM, stronger effect = higher value

Row | SMILES | inhibition
1 | CSc1ccc(/C=N/NC(=O)c2cccc(Cl)c2)cc1 | -1.56%
2 | O=C(N/N=C/c1ccoc1)c1ccc(Cl)cc1Cl | 2.14%
3 | O=C1CCCCC1C(=O)c1ccccc1 (stereo unspecified) | -0.19%
4 | Cc1cc2occ(CC(=O)NNC(=O)c3ccccc3F)c2cc1C | 2.71%
5 | CN1C(=O)CN2CCc3ccccc3C2c2cc(Cl)ccc21 (stereo unspecified) | -2.81%
6 | CN(NC(=O)c1ccccc1F)c1nc(C(F)(F)F)nc2ccccc12 | 27.9% (active)
7 | CCOc1ccc(N/C(N)=N/c2nc(C)c(C)c(=O)[nH]2)cc1 | 4.59%
8 | Cc1cc2ccccc2n1CCNC(=O)COc1ccc2ccccc2c1 | 60.3% (active)
9 | CCCCNc1cccc2c1S(=O)(=O)N[C@@H](C)CO2 | 2.35%
10 | COC(=O)N1Cc2ccnnc2CC1c1ccccc1Br (stereo unspecified) | 12%
11 | O=C(Nc1c(Cl)c(C2CC2)nn1-c1ccccc1)C(Cl)(Cl)Cl | 4.25%
12 | C[C@H](O)[C@@H]1CN2CCc3ccc(-c4ccc5c(c4)OCO5)cc3[C@@H]2C[C@@H]1N(C)C(=O)C1CCCCC1 | 8.65%
13 | CCCCc1ccc(NC(=O)CN2C(=O)NC(Cc3ccccc3)C2=O)cc1 (stereo unspecified) | -0.34%
14 | Cc1cccc(C(=O)Nc2ccc3c(c2)C(=O)N(CC(C)C)C3=O)c1 | -1.41%
15 | C(=N/N1CCN(c2ccccc2)CC1)/c1cccs1 | 4.89%
16 | O=[N+]([O-])c1ccc(C=Nc2ccc(Cl)cc2Cl)s1 | -1.69%
17 | COc1ccc(-c2ccccc2C2Cc3nnccc3CN2C(=O)Nc2ccccc2)cc1 (stereo unspecified) | -1.6%
18 | O=C(N[C@H](Cc1ccccc1)C(=O)N1CCCN(Cc2cccs2)CC1)[C@H]1O[C@@H](n2ccc(=O)[nH]c2=O)[C@H](O)[C@@H]1O | -1.23%
19 | COc1cc(OC)cc(-c2c(-c3ccc(F)cc3)c3cc(-c4ccc5cc[nH]c5c4)ccc3n2C)c1 | -1.04%
20 | CC(=O)C1=C(C)N(Cc2ccc(Cl)cc2)C(=S)NC1c1ccc(F)cc1 (stereo unspecified) | 3.88%
21 | Clc1cccc2c1C1CC2CCN1Cc1ccccc1 (stereo unspecified) | -2.68%

Row | SMILES | inhibition
22 | CCC(=O)NC(=S)Nc1ccc(NC(=O)c2ccco2)c(Cl)c1 | 27.1% (active)
23 | CCCCCCCCN1C(=O)[C@@H](CC(=O)NCCCC)C[C@@]2(C(=O)OC)C1=C[C@H](C(C)(C)C)O[C@@H]2C | 4.32%
24 | O=S(=O)(O)c1cc2onnc2c2ccccc12 | 28.6% (active)
25 | C=CCn1c(=O)c(C(=O)NCc2ccc3c(c2)OCO3)c(O)c2ccccc21 | 4.79%
26 | COC(=O)C1=C(C)NC(=S)NC1c1ccc(OC)cc1 (stereo unspecified) | 0.64%
27 | O=C(NCc1ccccc1)[C@H]1CCCN1C(=O)[C@H]1CCCN1C(=O)N1CCOCC1 | 4.79%
28 | Cc1ccc(Cc2cnc(N)s2)o1 | 20.7% (active)
29 | COc1ccccc1CCn1cnc(-c2ccccc2)c1C(C)C | 0.67%
30 | COc1ccccc1Cc1c(-c2ccc(F)cc2)nc2ccc(C)cn12 | -1.71%
31 | COc1ccc(C2=CN(Cc3ccccc3)C(c3ccc(OC)cc3)CC2=O)cc1 (stereo unspecified) | -0.11%
32 | COc1cccc(CNC(=O)[C@H]2CCCN2C(=O)[C@H]2CCCN2C(=O)C2CCCCC2)c1 | -0.26%
33 | CCOC(=O)Cn1c2c(n(-c3ccc(F)cc3)c1=O)C=C(c1ccccc1)[C@@H](C)C(C(=O)N(C)C1CCCCC1)=C2 | 5.23%
34 | Cc1ccc(C(=O)N/C(=C\c2cccs2)C(=O)NCCc2ccccn2)cc1C | 2.48%
35 | O=c1[nH]c(-c2ccccc2)cn1C1CCN(Cc2ccc(-c3nc4ccc(F)cc4nc3-c3ccccc3)cc2)CC1 | 12%
36 | C=CCN1C(=O)N(Cc2ccccc2)c2ccccc2S1(=O)=O | -2.76%
37 | CCCCCCCCN1C(=O)[C@@H](CC(=O)NCc2ccccc2)C[C@@]2(C(=O)OC)C1=C[C@H](C(C)(C)C)O[C@@H]2C | -4.58%
38 | CSc1nc(N(C)NC(=O)c2cccc(C)c2)c2ccccc2n1 | -2.67%
39 | CCCN1C(=O)c2[nH]nc(-c3ccccc3)c2C1c1ccccc1 (stereo unspecified) | 1.37%
40 | CCOc1ccc(-n2c(O)c(/C=N/Nc3nnc(C)c(=O)[nH]3)c3ccccc3c2=O)cc1 | 43.9% (active)
41 | C[C@@H](NC(=O)OC(C)(C)C)c1nnc(S(=O)(=O)Cc2ccccc2)o1 | 6.57%
42 | COc1ccc(CC(=O)N/N=C/c2cc([N+](=O)[O-])cc(Br)c2O)cc1 | 37.3% (active)

Row | SMILES | inhibition
43 | COC(=O)C1=C(C)N(Cc2ccc(F)cc2)C(=S)NC1c1cccc(Cl)c1 (stereo unspecified) | 3%
44 | O=C(CCNC(=O)c1ccccc1)NN=Cc1ccc(Br)o1 | 21.9% (active)
45 | COC(=O)[C@]12C[C@H](CC(=O)NCCC(C)C)C(=O)N(CCc3ccc(OC)c(OC)c3)C1=C[C@H](C(C)(C)C)O[C@@H]2C | -1.41%
46 | COc1ccccc1C(=O)c1ccccc1C(=O)c1ccccc1 | -2.38%
47 | CC1CCCN(c2cccc3c2S(=O)(=O)N(Cc2ccc(F)cc2)[C@@H](C)[C@H](c2ccccc2)O3)C1 (stereo partly specified) | -3.78%
48 | CC(=O)NCc1ccc(S(=O)(=O)NC2CCN(Cc3ccccc3)CC2)cc1 | 0.98%
49 | CN(C)c1ccc(N/C=C/C(=O)C(F)(F)F)cc1 | 20.8% (active)
50 | OC(c1ccccc1)(c1ccccc1)C1CCN(CCCOc2ccc(-c3ccsc3)cc2)CC1 | 2.16%
51 | COc1ccc(NS(=O)(=O)c2cc(NC(=O)C3CCCCC3)ccc2N2CCOCC2)cc1 | 0.76%
52 | O=C(NCC1CCCO1)C(C(=O)c1ccccc1)n1cc(Cl)ccc1=O (stereo unspecified) | 4.24%
53 | CC(c1ccccc1)n1c(NCCCn2ccnc2)nc2c1c(=O)[nH]c(=O)n2C (stereo unspecified) | 5.62%
54 | C=CC1=C(C(=O)O)N2C(=O)[C@@H](NC(=O)/C(=N/OCC(=O)O)c3csc(N)n3)[C@H]2SC1 | 25.6% (active)
55 | Cc1ccc(C)c(CN2CCC(CNC(=O)C3CCCN(c4ncnc5c4nc4n5CCCCC4)C3)CC2)c1 (stereo unspecified) | -2.34%
56 | COC(=O)[C@]12C[C@H](CC(=O)N3CCN(C(=O)C4CC4)CC3)C(=O)N(Cc3ccc4c(c3)OCO4)C1=C[C@H](C(C)(C)C)O[C@@H]2C | 3.03%
57 | COC(=O)c1cc(Oc2ccc(S(=O)(=O)N3CCOCC3)cc2[N+](=O)[O-])cc(C(=O)OC)c1 | 7.58%
58 | Cc1cc(Br)cn2c(Cc3ccccc3C(F)(F)F)c(-c3ccc(C#N)cc3)nc12 | 4.41%
59 | Cc1ccc(C(=O)NCC(=O)O)cc1S(=O)(=O)N1CCCCC1 | 21.8% (active)
60 | C=C1c2c(Cl)ccc(O)c2C(O)=C2C(=O)[C@]3(O)C(O)=C(C(N)=O)C(=O)[C@@H](N(C)C)[C@@H]3[C@@H](O)C12 (stereo partly specified) | 33.5% (active)
61 | CCOC(=O)C1CSCCS(=O)(=O)N1Cc1ccc(Cl)cc1 (stereo unspecified) | -6.78%
62 | Cc1nn(C)cc1N1C(=O)c2cccc3c(N)ccc(c23)C1=O | 38% (active)
63 | COC(=O)[C@]12C[C@H](CC(=O)NCc3cccc(C(F)(F)F)c3)C(=O)N(Cc3ccc4c(c3)OCO4)C1=C[C@H](COCc1ccccc1)O[C@@H]2C | 0.9%

Row | SMILES | inhibition
64 | CC(=O)N1c2ccccc2N(Cc2ccc([N+](=O)[O-])cc2)C(=O)C1(C)C | -3%
65 | Cc1cc2c(nc1C)CCCN2C | -1.06%
66 | CN(C)CCNC(=O)Cc1ccc([N+](=O)[O-])cc1 | 6.84%
67 | O=C(N/N=C/c1cc([N+](=O)[O-])ccc1O)/C(=C\c1cccs1)NC(=O)c1ccccc1 | 30.9% (active)
68 | C[C@H]1[C@H](c2ccccc2)Oc2cc(Br)ccc2S(=O)(=O)N1Cc1cccc(F)c1 | 2.14%
69 | CC(=O)N1C[C@@H](CO)[C@@H](N(C)C(=O)C(C)(C)C)C[C@H]1c1ccccc1Br | -0.47%
70 | COC(=O)c1cc2c(c3c4ccccc4n(S(=O)(=O)c4cccc(C)c4)c13)C(=O)N(Cc1ccccc1)C2 | -0.99%
71 | COc1ccc(CCNC(=O)Nc2ccc3c(c2)c(=O)n(C)n3C)cc1OC | -9.13%
72 | COC(=O)c1cc2c(c3c4cc(F)ccc4n(S(=O)(=O)c4ccccc4)c13)C(=O)N(Cc1ccccc1OC)C2 | 2.91%
73 | Oc1ccc(N=Cc2c(O)ccc3ccccc23)cc1 | 44.6% (active)
74 | C=CCN=C1NC(c2ccccc2)C(C(=O)OC)=C(C)N1Cc1ccc(C(F)(F)F)cc1 (stereo unspecified) | -2.66%
75 | COC(=O)C1=C(C)N(Cc2ccc(C(F)(F)F)cc2)C(=NCc2ccc(C(F)(F)F)cc2)NC1c1cccc(Cl)c1 (stereo unspecified) | 1.76%
76 | COC(=O)[C@]12C[C@H](CC(=O)NCCc3ccccc3OC)C(=O)N(Cc3ccccc3)C1=C[C@H](C(C)C)O[C@@H]2C1CC1 | 0.38%
77 | COC(=O)c1c(-c2ccc(OC)cc2)c2c(c3c4cc(OC)ccc4n(S(=O)(=O)c4ccc(F)cc4)c13)C(=O)N(C)C2 | -4.92%
78 | COCCCNC(=S)N(Cc1ccccc1)Cc1ccc(F)cc1 | -3.1%
79 | COc1ccc(/C(N)=N/OC(=O)CCCc2ccccc2)cc1 | 3.62%
80 | NS(=O)(=O)c1ccc(NC(=O)COC(=O)c2c3c(nc4ccccc24)/C(=C\c2ccc4c(c2)OCO4)CCC3)cc1 | 50.3% (active)
81 | CN(C)CCNC(=O)C(C(=O)c1ccccc1)n1ccccc1=O (stereo unspecified) | 27.9% (active)
